Screening data: PubChem, University of Kansas High Throughput Screening Laboratory
This is one part of a sample in which hits are shown more often than they occur.
mHTT-CaM PPI inh: inhibitors of human mutant huntingtin-calmodulin interaction | inhibition, % at 15 µM | P42858 | 190,000 tested, 3.6% active | AID 1671202 | AlphaScreen His-mHTT/GST-CaM binding, luminescence;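 note: 0% = both proteins with DMSO and 100% = one protein alone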
Target sequence (P42858 whole entry, looked up, stated change not applied): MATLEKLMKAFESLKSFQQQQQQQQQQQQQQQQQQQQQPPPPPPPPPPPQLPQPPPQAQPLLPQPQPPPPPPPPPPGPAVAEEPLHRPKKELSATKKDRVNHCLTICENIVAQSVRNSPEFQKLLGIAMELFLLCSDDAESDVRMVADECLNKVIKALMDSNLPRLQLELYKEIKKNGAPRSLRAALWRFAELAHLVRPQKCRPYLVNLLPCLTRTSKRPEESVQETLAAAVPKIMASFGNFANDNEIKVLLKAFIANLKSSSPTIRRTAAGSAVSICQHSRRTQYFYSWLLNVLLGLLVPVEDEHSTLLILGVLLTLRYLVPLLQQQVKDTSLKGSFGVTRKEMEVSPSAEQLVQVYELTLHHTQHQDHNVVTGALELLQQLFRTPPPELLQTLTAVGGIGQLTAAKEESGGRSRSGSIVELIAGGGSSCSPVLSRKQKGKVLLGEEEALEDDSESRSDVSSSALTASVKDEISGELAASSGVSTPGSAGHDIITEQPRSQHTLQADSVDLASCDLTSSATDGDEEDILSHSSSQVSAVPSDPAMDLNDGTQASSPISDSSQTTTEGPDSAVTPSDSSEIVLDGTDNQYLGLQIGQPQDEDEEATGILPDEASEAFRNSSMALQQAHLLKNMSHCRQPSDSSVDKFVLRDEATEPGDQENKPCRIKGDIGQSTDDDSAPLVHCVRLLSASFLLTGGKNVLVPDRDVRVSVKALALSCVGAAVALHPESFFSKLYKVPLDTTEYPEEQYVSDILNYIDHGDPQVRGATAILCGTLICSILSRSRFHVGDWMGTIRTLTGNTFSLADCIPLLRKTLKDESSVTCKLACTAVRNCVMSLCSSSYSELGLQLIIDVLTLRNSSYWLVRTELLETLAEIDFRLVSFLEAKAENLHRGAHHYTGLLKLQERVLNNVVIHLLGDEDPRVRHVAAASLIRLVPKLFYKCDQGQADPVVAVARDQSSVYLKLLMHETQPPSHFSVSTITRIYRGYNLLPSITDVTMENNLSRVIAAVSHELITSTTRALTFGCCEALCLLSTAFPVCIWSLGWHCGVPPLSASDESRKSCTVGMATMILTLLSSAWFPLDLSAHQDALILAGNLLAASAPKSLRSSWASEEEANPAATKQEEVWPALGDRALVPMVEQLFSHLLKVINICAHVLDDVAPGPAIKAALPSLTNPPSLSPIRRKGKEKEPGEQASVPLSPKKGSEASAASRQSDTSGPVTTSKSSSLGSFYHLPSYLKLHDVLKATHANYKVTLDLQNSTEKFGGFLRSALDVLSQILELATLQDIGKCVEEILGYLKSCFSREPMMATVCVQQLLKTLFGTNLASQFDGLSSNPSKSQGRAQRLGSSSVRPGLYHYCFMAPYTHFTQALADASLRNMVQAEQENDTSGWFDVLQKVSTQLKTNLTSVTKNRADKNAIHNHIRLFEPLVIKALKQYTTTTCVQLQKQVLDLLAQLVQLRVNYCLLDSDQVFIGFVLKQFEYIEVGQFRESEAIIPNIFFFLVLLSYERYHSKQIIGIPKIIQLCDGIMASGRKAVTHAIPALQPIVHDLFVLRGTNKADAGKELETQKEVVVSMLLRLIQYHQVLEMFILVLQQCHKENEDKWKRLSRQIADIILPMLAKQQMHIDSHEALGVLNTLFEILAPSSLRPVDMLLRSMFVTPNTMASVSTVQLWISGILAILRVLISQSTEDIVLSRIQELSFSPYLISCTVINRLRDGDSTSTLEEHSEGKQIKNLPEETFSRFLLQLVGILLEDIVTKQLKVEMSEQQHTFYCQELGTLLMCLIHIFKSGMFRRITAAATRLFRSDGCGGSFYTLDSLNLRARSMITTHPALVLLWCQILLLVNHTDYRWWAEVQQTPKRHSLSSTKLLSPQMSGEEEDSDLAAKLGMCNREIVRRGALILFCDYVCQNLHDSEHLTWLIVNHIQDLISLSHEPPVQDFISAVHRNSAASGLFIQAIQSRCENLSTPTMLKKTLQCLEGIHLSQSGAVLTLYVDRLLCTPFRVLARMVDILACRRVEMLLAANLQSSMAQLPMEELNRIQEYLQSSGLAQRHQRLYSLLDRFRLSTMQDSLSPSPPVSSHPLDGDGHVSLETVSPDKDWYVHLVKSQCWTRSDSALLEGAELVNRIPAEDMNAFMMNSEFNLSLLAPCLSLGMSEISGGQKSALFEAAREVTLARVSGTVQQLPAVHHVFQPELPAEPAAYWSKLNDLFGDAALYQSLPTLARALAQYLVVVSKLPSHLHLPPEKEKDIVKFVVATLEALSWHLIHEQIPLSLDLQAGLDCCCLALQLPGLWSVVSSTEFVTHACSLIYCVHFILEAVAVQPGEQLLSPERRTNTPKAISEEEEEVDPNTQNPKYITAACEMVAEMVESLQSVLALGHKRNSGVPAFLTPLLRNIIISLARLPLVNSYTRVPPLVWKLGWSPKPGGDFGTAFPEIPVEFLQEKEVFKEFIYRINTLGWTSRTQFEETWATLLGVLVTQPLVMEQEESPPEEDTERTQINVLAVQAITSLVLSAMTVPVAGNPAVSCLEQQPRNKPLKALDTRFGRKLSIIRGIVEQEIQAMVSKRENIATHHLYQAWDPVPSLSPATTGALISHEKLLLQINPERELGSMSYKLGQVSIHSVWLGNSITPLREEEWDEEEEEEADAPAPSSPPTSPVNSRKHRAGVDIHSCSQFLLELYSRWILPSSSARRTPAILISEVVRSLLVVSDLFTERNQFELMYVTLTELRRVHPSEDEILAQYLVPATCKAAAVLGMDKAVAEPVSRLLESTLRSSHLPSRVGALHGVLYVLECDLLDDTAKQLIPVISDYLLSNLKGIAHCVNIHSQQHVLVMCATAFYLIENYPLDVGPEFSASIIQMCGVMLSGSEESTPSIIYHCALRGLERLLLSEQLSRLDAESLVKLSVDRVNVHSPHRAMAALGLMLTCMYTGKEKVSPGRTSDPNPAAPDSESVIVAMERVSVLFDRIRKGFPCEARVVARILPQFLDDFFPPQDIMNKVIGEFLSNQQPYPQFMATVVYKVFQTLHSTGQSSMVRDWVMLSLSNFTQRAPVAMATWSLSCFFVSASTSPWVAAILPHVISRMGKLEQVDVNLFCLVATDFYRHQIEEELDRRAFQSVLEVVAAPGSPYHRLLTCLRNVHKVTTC
Pf apPOL block: Pf-apPOL DNA polymerase inhibition; Recombinant Pf-apPOL, molecular beacon fluorescence, 1.5 h; inhibition, % at 10 µM; 210,000 tested, 0.25% active; AID 1794808
* = called active by the depositor; i = inactive; . = no result given; + = active, no number. Cut-off read from the data, not from the text of the source: active = inhibition above about 50%; inactive = the rest.

SMILES	mHTT-CaM PPI inh	Pf apPOL block
COc1cc(N2CN=c3s/c(=C\C=C\c4ccccc4)c(=O)n3C2)cc(OC)c1OC	55*	-6
Cc1ccc(C(=O)c2ccccc2)cc1[N+](=O)[O-]	-5	-9
CC(C)(C)NC(=O)c1nn2c(c1Cl)NC(c1cccs1)CC2C(F)(F)F (stereo not given)	5	-8
Cc1cccc(N=Cc2cc(Cl)cc(Cl)c2O)c1C	.	6
CCn1nccc1C(=O)Nc1cc(C)nn1-c1nc2ccc(F)cc2s1	-3	-3
COc1ccc(-c2nc3cccnc3n2C2CCN(C(=O)Nc3cccc(C)c3)C2)cc1 (stereo not given)	62*	-2
Oc1ccc(/C=N/n2cnnc2)cc1O	i	.
Cc1ccc(NC(=O)CN(C)S(=O)(=O)c2ccc3[nH]c4c(c3c2)CCCC4)nc1	43	-2
COc1cccc(C2CC(=O)C3=C(C2)Nc2ccccc2NC3c2ccc(C)s2)c1 (stereo not given)	28	-6
O=S(=O)(NC1CCCCC1)c1ccc2[nH]c3c(c2c1)CCCC3	87*	-5
CC(C)n1c(SCC(=O)Nc2ccc(OC(F)(F)F)cc2)nc2c1c(=O)n(C)c(=O)n2C	2	-8
CCCCCCN1C[C@H](n2cc(-c3ccc(F)cc3)nn2)[C@@H](O)C[C@@H]1c1ccccc1	60*	-2
O=C1c2ccccc2-c2onc3ccc(Cl)c1c23	30	-4
CC1(C)CC(=O)C2=C(C1)Nc1ncnn1C2c1ccccc1 (stereo not given)	-2	0
Cc1cc(C)c(O)c(N=Cc2cc(Cl)cc([N+](=O)[O-])c2O)c1	32	0
O=C(CN1C(=O)C(c2ccc(F)cc2)=NC12CCCC2)Nc1ccc(F)c(Cl)c1	100*	-5
O=C(C(Cc1ccccc1)N1C(=O)c2ccccc2C1=O)N1CCN(c2ccc(F)cc2)CC1 (stereo not given)	51*	-14
Cc1ccc(Nc2nccc(C3CCCN(C(=O)C4CCCO4)C3)n2)cc1 (stereo not given)	24	-4
CCN1CCN(Cc2c(O)ccc3c(=O)c(-c4ccccc4OC)c(C(F)(F)F)oc23)CC1	4	0
CCC(C)(C)C1CCc2c(sc(N)c2C#N)C1 (stereo not given)	.	97*
Cc1ccc(NC(=O)N2CC(C)C(c3nc(-c4ccncc4)no3)C2)c(C)c1 (stereo not given)	6	6
CN(C)C(=O)c1ccc(-c2noc(C3CCCC3)n2)cc1	-2	-2
COc1ccc(N(CC(=O)Nc2ccc(OCc3ccccc3)cc2)S(C)(=O)=O)cc1OC	26	-9
CCCN1C(=O)COc2ccc(-c3noc(-c4ccc(C)cc4)n3)cc21	-3	1
COc1ccc(Cl)cc1NC(=O)CCN1CCN(C)CC1	0	55*
SMILES	mHTT-CaM PPI inh	Pf apPOL block
Cn1cc(C(=O)NCCc2c[nH]c3ccccc23)c2nn(-c3ccccc3)c(=O)c-2c1	36	-10
COc1ccc(CN(CCC2(c3ccccc3)CCOC(C)(C)C2)C(C)=O)cc1OC (stereo not given)	68*	1
O=[N+]([O-])c1c(Nc2ccccc2O)ncnc1Nc1ccccc1O	69*	-2
Cc1ccc(CNC(=O)N2CCc3nc4cc(-c5ccccc5Cl)[nH]n4c(=O)c3C2)cc1	53*	4
CC1=NOC(=O)/C1=C/c1ccccc1OCc1cccc(Cl)c1	55*	-2
Cc1ccc(-c2nc(C)c(C(=O)N3CCC(C(C)C(=O)NC4CC4)CC3)s2)cc1 (stereo not given)	4	-4
O=C(NCCO)/C(=C\c1ccc2c(c1)OCO2)NC(=O)c1ccc(Br)cc1	0	2
CCc1ccc(S(=O)(=O)N=C2C=C(Nc3ccccc3)C(=O)c3ccccc32)cc1	93*	2
COc1cc(OC)c2c(-c3ccccc3)cc(=O)oc2c1C(CC(=O)N1CCOCC1)c1ccc(N(C)C)cc1 (stereo not given)	66*	-4
COc1ccc(OC)c(Nc2nc3nonc3nc2Nc2ccc(F)cc2)c1	14	5
CCCNC(=O)N1CCC2(CC1)c1cccn1-c1ccc(C)cc1N2CC	100*	4
COc1cc(C=C2SC(=S)N(c3ccc(O)cc3)C2=O)cc(OC)c1OC	20	-3
Cc1ccc(NC(=O)C2CCN(c3cc(Br)ccc3C)C2=O)cc1C (stereo not given)	74*	4
CCn1cc2c3c(cccc31)CN(C(=O)CCc1ccc(OC)cc1)CC2	58*	-4
CCOCC(=O)N1CCC(COc2ccc(C(=O)N3CCCC3)cc2)CC1	2	-1
COc1cc(/C=C(\C#N)c2[nH]nc(N)c2C#N)cc(OC)c1OC	-5	-3
CC(=O)c1ccc(NC(=O)CSc2nnc(COc3ccccc3)n2-c2ccccc2)cc1	-2	-2
Cc1noc(CNC(=O)CCCN2C(=O)c3ccccc3C2=O)n1	-7	-5
O=C1CCCc2[nH]c(=O)ccc21	-6	1
CC(C)c1ccc(N2CC(C(=O)NCc3cccnc3)CC2=O)cc1 (stereo not given)	-1	-1
CN(CCc1ccncc1)C(=O)C1CCCN(c2cnn(Cc3ccccc3)c(=O)c2)C1 (stereo not given)	8	-1
NNC(=O)c1csc(-c2ccncc2)n1	.	-4
CCC(=O)Nc1cc(-c2ccccc2)nn1-c1ccc(Br)cc1	0	0
Cn1nc(C(=O)NCc2ccc3c(c2)OCO3)c2c1CCN(C(=O)c1ccc(F)cc1)C2	51*	-14
COCCN1C(=O)c2ccccc2C(C(=O)Nc2cc(C)ccn2)C1c1cn(C)c2ccccc12 (stereo not given)	54*	-3
SMILES	mHTT-CaM PPI inh	Pf apPOL block
CC(C)c1ccc(NC(=O)CSc2ccc(NC(=O)C3CC3)nn2)cc1	-13	-2
O=C1NCC(CN(c2ccccc2)c2ccccc2)O1 (stereo not given)	83*	-3
CCN1CCC2(CC1)N=C(c1ccccc1O)CC(c1ccc(Cl)cc1)N2 (stereo not given)	60*	-2
Cc1ccc(S(=O)(=O)NC2CCCCC2)cc1[N+](=O)[O-]	0	-2
CC(C)CC1C(=O)N(Cc2cn(CCC3OCCCO3)nn2)CCS(=O)(=O)N1Cc1ccc(-c2ccccc2)cc1 (stereo not given)	54*	-6
CC1(C)C(C=C(Cl)Cl)C1C(=O)NC1CCCCCC1 (stereo not given)	-45	1
CCC(=O)N1CCc2c(c(COCc3ccc(Cl)cc3)nn2C)C1	52*	-14
O=C(Nc1ccc(F)c(Cl)c1)N1CC2CCCN2c2ccccc21 (stereo not given)	4	-3
O=C(O)CCNCc1ccccc1	-2	-2
CCn1cnnc1C1CCCCN1C(=O)CCc1c[nH]c2ccccc12 (stereo not given)	56*	0
COc1ccc(-c2c(C#N)c(N)nc3sc(C(=O)c4ccc(C)cc4)c(N)c23)cc1	-3	-1
c1cc2c(cc1CN1CCc3nc(Nc4ccc5c(c4)OCCO5)ncc3C1)OCCO2	71*	-1
Cc1cccc2sc(NC(=O)CCS(=O)(=O)c3ccc(Br)s3)nc12	5	-2
COc1ccc(OC)c(NC(=O)Cn2nc3c(cc2=O)CC(C)CC3)c1 (stereo not given)	12	0
CC1=C(C(=O)N2CCOCC2)C(c2ccc3c(c2)OCO3)C2=C(CC(C)(C)CC2=O)N1 (stereo not given)	-3	-7
